In PubChem BioAssay (NCATS):
Records with an inconclusive call do not appear. A call without a number means that no potency is given here. The source made the active and inactive calls. Calls come from the whole dose curve; as a rule, active = well fitted inhibition curve with a large enough effect; inconclusive = small, poorly fitted or top-dose-only effect; inactive = flat fitted curve, though single readings scatter.

Each compound was assayed on Zika virus NS2B-NS3 protease (assay: Primary screen GU AMC qHTS for Zika virus inhibitors (AID 1347154; note: nearly all actives have a fitted effect of over 70% in size)). Details: Zika NS2B-NS3 unlinked protease, AMC fluorogenic substrate; series mostly up to 54.1 µM.
Procedure, shortened: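 Unlinked Zika NS2B hydrophilic domain/NS3 protease domain noncovalent complex (25 nM final) in 10 mM Tris-HCl pH 8.0, 0.01% Tween 20, with AMC peptide substrate. Fluorescence (ex 340, em 450 nm) change over 15 min, room temperature; percent inhibition fitted to 4-parameter Hill equation.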
Potency is the fitted concentration of half-maximal effect.

SMILES | Potency
CCS(=O)(=O)C(C)(C)S(=O)(=O)CC | inactive
CCOC(C(=O)OCCN(C)C)(c1ccccc1)c1ccccc1 | inactive
O=C1CN2CCOC2(c2ccccc2Cl)c2cc(Cl)ccc2N1 (configuration not stated) | inactive
CN1C(=O)[C@@H](NC(=O)c2cc3ccccc3[nH]2)N=C(c2ccccc2)c2ccccc21 | inactive
CC(C(O)c1ccccc1)N(C)C/C=C/c1ccccc1 (configuration not stated) | inactive
CC1Sc2c(C(=O)O)c(=O)c3cc(F)c(N4CCNCC4)cc3n21 (configuration not stated) | inactive
Cc1ccc([N+](=O)[O-])[c]2c1[O][Hg]2 | inactive
NCc1cccnc1 | inactive
NC(=O)OCCCc1ccccc1 | inactive
CN(C)CCc1c[nH]c2ccc(O)cc12 | inactive
Nc1ccc(N)cc1 | inactive
CCN(Cc1ccc(Cl)nc1)/C(=C/[N+](=O)[O-])NC | inactive
CCOC(=O)NC(O)C(Cl)(Cl)Cl (configuration not stated) | inactive
C[C@]12C=CC(=O)C=C1CC[C@@H]1[C@@H]2CC[C@@]2(C)[C@H]1CC[C@]2(C)O | inactive
c1ccc2c(c1)Sc1ccccc1N2CC1CN2CCC1CC2 (configuration not stated) | inactive
OC(c1ccccc1)(c1ccccc1)C1CCNCC1 | inactive
O=c1n(Cl)c(=O)n(Cl)c(=O)n1Cl | inactive
CCNc1nc(Cl)nc(NCC)n1 | inactive
CCCCCCCCC(=O)NCc1ccc(O)c(OC)c1 | inactive

SMILES | Potency
CCc1cc(OC)c(C[C@H](C)N)cc1OC | inactive
CCC1(CC)C(=O)NC(=O)NC1=O | inactive
CCCC(C)C1(CC)C(=O)N=C(S)NC1=O (configuration not stated) | inactive
Nc1ccc(Cl)cc1C(=O)c1ccccc1F | inactive
CC(=O)OC1(c2ccccc2)CCN(CCc2ccccc2)CC1 | inactive
Clc1ccc(C(OCCN2CCCCC2)c2ccccc2)cc1 (configuration not stated) | inactive
C[N+](C)(C)CCOC(=O)C(O)(c1ccccc1)c1ccccc1 | inactive
c1cc2c(c(N3CCNCC3)c1)OCCO2 | inactive
CCC(OC(C)=O)C(CC(C)NC)(c1ccccc1)c1ccccc1 (configuration not stated) | inactive
COc1cc(C[C@@H](C)N)c(OC)cc1C | inactive
CC(Cc1ccccc1)NCCCCl (configuration not stated) | inactive
Oc1ccc([C@H]2CNCc3c2ccc(O)c3O)cc1O | 10.2 µM (active)
C=CCN1CC[C@]23CCCC[C@H]2[C@H]1Cc1ccc(O)cc13 | inactive
CN1CCc2cc(Cl)c(O)cc2[C@H]2c3ccccc3CC[C@@H]21 | inactive
CCc1ccc(C2CCNCC2)cc1 | inactive
COP(=O)(OC)C(O)C(Cl)(Cl)Cl (configuration not stated) | inactive
O=C(CCCN1CCC(n2c(=O)[nH]c3ccccc32)CC1)c1ccc(F)cc1 | inactive
CC[C@H]1C[C@@H]2C[C@H]3c4[nH]c5ccc(OC)cc5c4CCN(C2)[C@@H]13 | inactive
